# Sampled rows, rich in hits. Any-hit rate of the full collection: about 32%.
# CYP2C9 inhib: human CYP2C9 inhibition. P11712. CYP2C9 Supersomes, luciferin-H conversion, luminescence. inhibition, % at 5 µM. 96,000 compounds, 20% hits. AID 777;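 active means blocking of liver enzyme CYP2C9 beyond about 50% at 5 µM, limit read from the data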
# Target sequence (P11712 whole entry, looked up): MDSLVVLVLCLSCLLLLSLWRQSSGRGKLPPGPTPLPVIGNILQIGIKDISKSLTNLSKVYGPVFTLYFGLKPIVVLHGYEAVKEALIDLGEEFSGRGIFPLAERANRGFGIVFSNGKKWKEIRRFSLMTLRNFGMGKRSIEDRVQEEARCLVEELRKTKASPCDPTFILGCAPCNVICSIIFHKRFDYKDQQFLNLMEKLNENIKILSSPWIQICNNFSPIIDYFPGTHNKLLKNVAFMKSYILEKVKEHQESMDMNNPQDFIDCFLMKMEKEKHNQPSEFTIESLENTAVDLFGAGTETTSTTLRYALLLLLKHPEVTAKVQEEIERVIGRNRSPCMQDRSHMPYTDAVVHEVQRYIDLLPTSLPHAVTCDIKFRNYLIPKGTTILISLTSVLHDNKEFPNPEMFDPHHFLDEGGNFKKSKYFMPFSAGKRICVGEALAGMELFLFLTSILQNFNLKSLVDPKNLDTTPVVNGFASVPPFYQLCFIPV
# CYP2C19 activ: cytochrome P450 2C19 (human) activation | P33261 | activation factor at 5 µM | recombinant CYP2C19, luciferin-H EGE luminescence; hits give high values; 0 = fully inhibited enzyme, 1 = untreated enzyme | 96,000 tested, under 10 active;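 active means activation factor of at least 2 at 5 µM in the primary screen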;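 further: 0 = wells with 2.5 mM tranylcypromine and 1 = vehicle-only wells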
# CYP2C9 activ: increases human cytochrome P450 2C9 activity; P11712; recombinant CYP2C9, luciferin-H conversion, luminescence; hits give high values; factor 1 = untreated enzyme, 0 = blocked; activation factor at 5 µM; 96,000 compounds, 1.4% hits; AID 1024;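 active means activation factor of 2 or more for CYP2C9 at a 5 µM dose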;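 further: 0 = sulfaphenazole-blocked wells and 1 = vehicle-only wells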
# CYP2C19 inh: blocks human cytochrome P450 2C19. AID 778. 96,000 compounds, 21% hits. P33261. CYP2C19 Supersomes, luciferin-H EGE luminescence, 30 min. inhibition, % at 5 µM;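 active means CYP2C19 inhibition above a set limit at 5 µM in the primary screen, cut at about 50% in these data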;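 further: plate controls were negative control wells for no effect and 2.5 mM tranylcypromine positive control for full effect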
# PostGolgi ctrl: inhibits growth of the yeast control strain. efflux-deficient yeast background strain, growth absorbance A615, 16 h. inhibition, % at 10 µM. 98,000 compounds, 5% hits
# PostGolgi yeast: growth inhibition of a yeast mutant, post-Golgi transport screen; inhibition, % at 10 µM; post-Golgi transport phenotypic cell assay; AID 739; 98,000 compounds, 0.9% hits;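 further: yeast cells grown in 1536-well plates; yeast grown about 18 h at 30C before absorbance read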
# * = called active by the depositor; · = no result shown. Unless noted, no stated cut-off is given here; in the data, active means inhibition above about 30%; inactive means the rest.
SMILES,CYP2C9 inhib,CYP2C19 activ,CYP2C9 activ,CYP2C19 inh,PostGolgi ctrl,PostGolgi yeast
CCCCCCCOC1(c2ccccc2)OC(=O)c2ccccc21 (centres undefined),76.3*,0.2,0.2,78.5*,5.8,10.3
CC(=O)Nc1cc(C(=O)OC(C(=O)c2ccccc2)c2ccccc2)ccc1C (centres undefined),60.1*,0.4,0.4,59.1*,13.5,-13.8
COc1ccc(CNC(=O)C(CCSC)NC(=O)c2ccco2)cc1 (centres undefined),47.5,0.4,0.5,60.1*,-3.4,0.0
CCOc1cccc2sc(NC(=O)c3ccc(Br)s3)nc12,23.9,1.1,0.8,-7.4,9.4,-3.5
CCC(=O)NC(c1ccccc1)c1nc2ccccc2[nH]1 (centres undefined),-16.0,0.8,1.2,21.3,-1.9,-4.3
O=S(=O)(NCCc1cn2ccccc2n1)c1ccc(F)c(C(F)(F)F)c1,·,·,·,·,-1.6,4.2
C=CCn1c(SCc2cc(=O)n3ccsc3n2)nnc1C1CCCCC1,0.6,0.1,1,87.8*,-0.5,22.1
COc1ccccc1N1C(=O)C2C3C=CC(C3)C2(C)C1=O (centres undefined),-7.3,0.9,1.1,13.8,6.4,3.6
CCOc1ccccc1C(=O)NC(C)c1ccc2c(c1)OCO2 (centres undefined),-45.3,0.2,1.5,80.0*,23.2,-2.5
CC(C)(C)c1ccc(C(=O)C=[N+]=[N-])cc1,-22.2,1.2,1.2,-22.7,14.8,20.9
O=C(CCCCn1c(=O)c2ccccc2n(Cc2ccc(Cl)cc2)c1=O)NCc1ccco1,30.5,0.8,0.7,17.6,4.5,5.3
Clc1ccc(OCc2nnc(-c3ccccc3Br)o2)c(Cl)c1,-28.3,1.1,1.3,-7.0,6.8,-7.1
CCOC(=O)c1c(C)[nH]c(C(=O)COC(=O)CSCC(=O)N(CC)CC)c1C,43.8,1,0.6,0.9,-6.8,-1.8
O=C(CSCc1ccccc1)Nc1cccc(C(=O)Nc2ccccc2C(=O)O)c1,95.2*,0.9,0,10.1,-4.2,4.8
COc1cc(C2C(C(=O)OC(C)C)=C(C)Nc3ncnn32)cc(OC)c1OC (centres undefined),77.7*,0.8,0.2,20.0,21.0,-4.8
O=C(c1ccco1)N1CCN(C(c2ccc(Cl)cc2)c2nnnn2CC2CCCO2)CC1 (centres undefined),-12.9,1.1,1.1,-9.3,-3.9,7.3
COc1ccc(/C=N/N(C(C)=O)c2nc(-c3ccc(C)cc3)cs2)cc1,57.0*,0.3,0.4,73.2*,16.6,-4.5
Brc1cccc(OCCn2ccnc2)c1,64.4*,0.1,0.4,93.0*,14.8,2.4
COc1ccc(Br)cc1/C=c1\sc2nc(-c3ccco3)nn2c1=O,60.7*,0.4,0.4,62.1*,·,·
COc1cccc(C2=NOC(C(=O)NCc3ccccc3)C2)c1 (centres undefined),-24.2,0.5,1.2,50.5*,2.8,-2.4
COc1ccccc1NC(=O)C1=C(C)Nc2nc(-c3cccs3)nn2C1c1cccc(O)c1 (centres undefined),69.5*,0.7,0.3,32.8,3.5,-4.5
COc1ccc(OC)c(C2C(C(=O)Nc3cccnc3)=C(C)NC3=C2C(=O)CCC3)c1 (centres undefined),98.2*,0.4,0,55.7*,1.1,2.1
Cc1cccc(NC(=O)CN(C)S(=O)(=O)c2cccc3cccnc23)c1,54.2*,0.5,0.5,47.9,6.5,-5.2
CCOC(=O)c1ccc(N2C(=O)CC(N(C)CCc3ccc(OC)c(OC)c3)C2=O)cc1 (centres undefined),55.1*,0.3,0.4,72.7*,-2.7,-4.0
CCn1c(CNc2ccc(F)cc2)nnc1SCC(=O)N1CCCc2ccccc21,-29.1,0.4,1.3,63.0*,12.6,-1.3
SMILES,CYP2C9 inhib,CYP2C19 activ,CYP2C9 activ,CYP2C19 inh,PostGolgi ctrl,PostGolgi yeast
CCCCOC(=O)c1cccc(NC(=O)CC)c1,·,·,·,·,15.4,-0.2
O=C(c1cc2nc(-c3ccco3)cc(C(F)(F)F)n2n1)N1CCN(Cc2ccccc2)CC1,63.8*,0.5,0.4,47.0,6.0,7.9
O=C(CN(C1CC1)S(=O)(=O)c1ccc(S(=O)(=O)N2CCCCCC2)cc1)Nc1ccccc1,40.4,0.5,0.6,45.8,-1.1,1.8
COc1ccc(S(=O)(=O)N2CCCCC2C(=O)O)cc1OC (centres undefined),4.5,1,1,0.2,21.0,-2.9
O=C1c2ccsc2SCCN1Cc1ccc(Cl)cc1,30.0,0.4,0.7,57.7*,1.1,-6.8
O=C(C1CCCO1)N1CCc2ccccc21 (centres undefined),-39.2,1.1,1.4,-6.8,3.8,3.9
CC1CCCN(CC(=O)Nc2ccc(S(=O)(=O)N3CCCCC3)cc2)C1 (centres undefined),·,·,·,·,1.2,7.1
COC(=O)Cn1cnc2ccccc2c1=O,4.4,1,1,-2.9,7.6,-1.4
COc1ccc(NS(=O)(=O)c2c(C)[nH]c(=O)[nH]c2=O)c(OC)c1,46.6,1.1,0.5,-9.0,11.5,12.9
CC(C)C(=O)NC(=S)Nc1ccc(S(=O)(=O)NC(C)(C)C)cc1,50.0*,0.6,0.5,37.0,10.1,3.5
CCN(CC)S(=O)(=O)c1cccc2cccnc12,-378.8,0.7,4.8*,33.8,8.8,23.1
Cc1cc(Cl)ccc1N=c1ssnc1Cl,20.8,1.1,0.8,-7.2,23.0,6.6
O=C(C[n+]1cc2ccccc2c2ccccc21)c1ccccc1,72.4*,0.4,0.3,55.3*,33.1*,-1.4
CC(=O)c1cc(-c2nc3ccccc3n2C)n(C)c1,72.8*,0.4,0.3,56.2*,1.5,-1.8
O=C(c1ccc2ccccc2n1)N1CCN(c2ccccc2O)CC1,40.9,0.4,0.6,58.5*,11.5,0.2
O=C(c1ccco1)N1CCN(C(c2ccccc2F)c2nnnn2CC2CCCO2)CC1 (centres undefined),70.7*,0.8,0.3,23.7,13.7,23.1
Cc1cc(C(=O)O)sc1C,·,·,·,·,28.0,-6.0
CC(C)OC(=O)c1cc(C(=O)c2cc(F)ccc2O)coc1=N,73.1*,0.1,0.3,85.3*,6.1,1.6
CCc1nc(SCC(=O)N2CCN(c3ccccc3)CC2)c2oc3ccccc3c2n1,14.0,0.9,0.9,11.4,32.7*,-3.4
Cn1nnnc1SCc1nnc(-c2ccccc2Br)o1,-5.8,0.3,1.1,65.0*,-1.2,-1.8
Cc1c(NC(=O)CSc2nc3ccccc3s2)c(=O)n(-c2ccccc2)n1C,1.5,0.9,1,8.9,-2.2,14.9
CCN1CCN(c2ncnc3c2cnn3-c2ccccc2)CC1,8.5,0.9,0.9,13.2,13.7,-1.3
Cn1c(=O)c2c(nc(CN3CCc4ccccc4C3)n2Cc2cccc(Cl)c2)n(C)c1=O,32.2,0.8,0.7,18.4,33.0*,5.0
